Results filed as inconclusive are left out. Active and inactive are the calls of the source. Calls come from the whole dose curve; as a rule, active = well fitted cell-killing curve with a large enough effect in the repeat runs; inconclusive = weak or mixed curves, or effect the other way; inactive = no such curve, though single readings can be large or run the other way.
% is set by controls: 0 for no effect and ±100 for the full control effect.

The test can be described thus: qHTS assay to identify small molecule agonists of the farnesoid-X-receptor (FXR) signaling pathway - cell viability counter screen (AID 743218). Note: nearly all actives have a fitted effect of over 45% in size. As to conditions: FXR-bla HEK293T viability, CellTiter-Glo luminescence, 16 h; series mostly up to 62.6 µM; viability change, negative = cytotoxic: at the top concentration. The text has this: U.S. Tox21 Program National Center for Advancing Translational Sciences [NCATS] NIH Chemical Genomics Center [NCGC] U.S. Environmental Protection Agency [EPA] National Institutes of Environmental Health Sciences [NIEHS] National Toxicology Program [NTP] U.S. Food and Drug Administration [FDA] Tox21 Assay Overview: The farnesoid-X-receptor (FXR), a nuclear hormone receptor, is highly expressed in liver, intestine, kidney and adrenal cortex. Natural ligands of FXR are the bile acids (Cholic acid, Chenodeoxy cholic acid etc). FXR is an important regulator of diverse metabolic pathways, including the bile acid homeostasis, lipid and glucose metabolisms. FXR regulates the expression of target genes by binding either as a monomer or as a heterodimer with the retinoid X receptor (RXR). Numerous studies have reported that FXR exerts protective function during cholestasis, diabetes, liver regeneration, and cancer. To identify compounds that activate FXR signaling, GeneBLAzer FXR-UAS-bla HEK 293T cell line (Invitrogen, Carlsbad, CA) containing a beta-lactamase reporter gene under the control of a UAS response element was used to screen the Tox21 10K compound library. The cytotoxicity of the Tox21 compound library against the FXR-bla cell line was tested in parallel by measuring the cell viability using CellTiter-Glo assay in the same wells.
Tox21 Assay Protocol Summary: FXR-bla cells were dispensed at 5000 cells/5uL/well in 1536-well black wall/clear bottom plates using a Multidrop Combi (Thermo Fisher Scientific, Waltham, MA) dispenser. After the assay plates were incubated at 37 C and 5% CO2 for 5 h, 23 nL of compounds dissolved in DMSO, positive controls or DMSO only was transferred to the assay plate by a Pintool station (Kalypsys, San Diego, CA). The assay plates were incubated at 37C for 16 h. After 1 uL of LiveBLAzerTM B/G FRET substrate was added using a Bioraptr Flying Reagent Dispenser (FRD) workstation (Beckman Coulter, Indianapolis, IN), the plates were incubated at room temperature for 2 h, and fluorescence intensity was measured by an Envision plate reader (PerkinElmer, Shelton, CT). For cell viability readout that measures cytotoxicity, 4uL/well of CellTiter-Glo reagent was added into the assay plates using a Bioraptr FRD. After 30 min incubation at room temperature, the luminescence intensity in the plates was measured using a ViewLux plate reader (PerkinElmer).
A general note: In qHTS, concentration-response curves come from the screen itself.
With `CCCCCCCCCCCCCCCCCCO`, the “viability change, negative = cytotoxic” value is 11.1% (inactive).

Regarding `CCOc1ccccc1OCC`, the “viability change, negative = cytotoxic” value was -0.793% (inactive).

In the case of `NC(=O)NC1N=C([O][Al])NC1=O` (stereo not given), the “viability change, negative = cytotoxic” value was 1.17% (inactive).

Turning to `CC(COc1ccccc1)NN` (stereo not given), the “viability change, negative = cytotoxic” value was -0.264% (inactive).

Take `CC1(C)[C@@H]2CC[C@@]1(C)[C@H](O)C2`: the “viability change, negative = cytotoxic” value is 2.42% (inactive).

Take `O=C(O)c1cn(C2CC2)c2cc(N3CCNCC3)c(F)cc2c1=O`: the “viability change, negative = cytotoxic” value was 9.5% (inactive).

Regarding `NO`, the “viability change, negative = cytotoxic” value is -25.1% [at 81.1 µM] (inactive).

`CC[N+](C)(CC)CCOC(=O)C1c2ccccc2Oc2ccccc21`: the “viability change, negative = cytotoxic” value is 12.2% (inactive).

With `CCC(C)(CCCC(C)C)OC(C)=O` (stereo not given), the “viability change, negative = cytotoxic” value is 1.34% (inactive).

As for `COc1cc(C(=O)OC(COCCC(C)C)CN2CCOCC2)cc(OC)c1OC` (stereo not given), the “viability change, negative = cytotoxic” value is 6.31% (inactive).

Consider `CC[N+](CC)(CC)CCOc1cccc(OCC[N+](CC)(CC)CC)c1OCC[N+](CC)(CC)CC`, for which the “viability change, negative = cytotoxic” value was 8.68% (inactive).

On to `CCCCCCCCCCCCSC`, for which the “viability change, negative = cytotoxic” value is 17.1% (inactive).

As for `Clc1cc(Cl)c(Cl)nc1Cl`, the “viability change, negative = cytotoxic” value is 12.1% (inactive).

In the case of `O=C1CCCCCCCCCCCCCCO1`, the “viability change, negative = cytotoxic” value was 19.3% (inactive).

`CCN[C@H]1C[C@H](C)S(=O)(=O)c2sc(S(N)(=O)=O)cc21`: the “viability change, negative = cytotoxic” value was 11.6% (inactive).

For `Cc1ccnc(NS(=O)(=O)c2ccc(N)cc2)n1`, the “viability change, negative = cytotoxic” value was -4.96% (inactive).

On to `CC(=O)c1ccc2ccccc2c1`, for which the “viability change, negative = cytotoxic” value is -0.27% (inactive).

As for `O=C(O)CCCC[P+](c1ccccc1)(c1ccccc1)c1ccccc1`, the “viability change, negative = cytotoxic” value is 5.21% (inactive).

For `O=C1NC(=O)C2CC=CCC12` (stereo not given), the “viability change, negative = cytotoxic” value is -5.51% (inactive).

With `CCCCCCCCN1CCCC1=O`, the “viability change, negative = cytotoxic” value is -35% (inactive).

For the compound `FB(F)F`, the “viability change, negative = cytotoxic” value was 11.6% [at 81.1 µM] (inactive).

As for `O=C(c1ccccc1O)c1ccccc1O`, the “viability change, negative = cytotoxic” value was 2.24% (inactive).

As to `CC(C)=CCC/C(C)=C/C#N`, the “viability change, negative = cytotoxic” value was -0.122% [at 81.1 µM] (inactive).

Consider `Cc1ncc([C@@H](CCCCCCc2ccc3c(n2)NCCC3)CC(=O)O)cn1`, for which the “viability change, negative = cytotoxic” value was -8.16% (inactive).

Turning to `c1ccc(CCc2ccccc2)cc1`, the “viability change, negative = cytotoxic” value is 43.1% (inactive).

Turning to `CCOC(=O)COc1cc(-n2ncc(C(F)(F)F)c(C)c2=O)c(F)cc1Cl`, the “viability change, negative = cytotoxic” value is -17.7% (inactive).

Take `COC(=O)C1=C(C)NC(C)=C(C(=O)OC(C)C)C1c1cccc2nonc12` (stereo not given): the “viability change, negative = cytotoxic” value was 6.64% (inactive).

In the case of `CCNS(=O)(=O)c1ccc(C)cc1`, the “viability change, negative = cytotoxic” value was 5.84% [at 81.1 µM] (inactive).

Turning to `Nc1c2c(nc3c1CCC3)CCCC2`, the “viability change, negative = cytotoxic” value was 0.37% (inactive).

Take `CC(C)C(=O)OC(=O)C(C)C`: the “viability change, negative = cytotoxic” value is -10.5% (inactive).

On to `CCCCCCCCCCOc1cc2c(=O)c(C(=O)OCC)c[nH]c2cc1OCC`, for which the viability change, negative = cytotoxic is 4.21% [at 5.95 µM] (inactive).

In the case of `CCCc1nn(C)c2c(=O)[nH]c(-c3cc(S(=O)(=O)N4CCN(C)CC4)ccc3OCC)nc12`, the “viability change, negative = cytotoxic” value is -1.34% (inactive).

As to `O=C(O)CNC(=O)c1ccccc1`, the “viability change, negative = cytotoxic” value is -12.6% (inactive).

For the compound `CC1=NN(c2cc(S(=O)(=O)O)ccc2Cl)C(=O)C1N=Nc1ccccc1` (stereo not given), the “viability change, negative = cytotoxic” value is -2.17% (inactive).

As to `CCCCOC(=O)CCC(C)=O`, the “viability change, negative = cytotoxic” value is -3.99% (inactive).

For `CCCCCCC#CC(=O)OC`, the “viability change, negative = cytotoxic” value is -2.7% (inactive).

`CCOC(=O)c1ccccc1`: the “viability change, negative = cytotoxic” value is 0.24% (inactive).

In the case of `Cc1coc2ccccc2c1=O`, the “viability change, negative = cytotoxic” value is 0.406% (inactive).

As for `C=CN1CCCCCC1=O`, the “viability change, negative = cytotoxic” value is 15.3% (inactive).

Take `Cc1ccc(C(=O)Nc2ccc(S(=O)(=O)O)c3cc(S(=O)(=O)O)cc(S(=O)(=O)O)c23)cc1NC(=O)c1cccc(NC(=O)Nc2cccc(C(=O)Nc3cc(C(=O)Nc4ccc(S(=O)(=O)O)c5cc(S(=O)(=O)O)cc(S(=O)(=O)O)c45)ccc3C)c2)c1`: the “viability change, negative = cytotoxic” value is 11.6% (inactive).

The record behind these values is PubChem BioAssay (Tox21).
